# Results as given in PubChem BioAssay AID1851 (National Center for Advancing Translational Sciences (NCATS), 2009).
# The whole screen tested about 16,000 compounds, of which about 5,100 (32%) were called active. Inconclusive results (about 25%) are left out. The list shows a part of the results. Unmarked numbers belong to inactive results. Calls come from the whole dose curve; as a rule, active = well fitted curve in the direction sought with a large enough effect; inconclusive = small, poorly fitted or top-dose-only effect, or effect the other way; inactive = no such curve, though single readings can be large or run the other way.
# Biological target: Cytochrome P450 3A4 (Homo sapiens) (UniProt P08684)
# Experiment: Cytochrome panel assay with activity outcomes
# Conditions: recombinant CYP, pro-luciferin dealkylation, luminescence, p450-cyp3a4; series mostly up to 57.1 µM; activity, negative = inhibition: at the top concentration
# % is set by controls: 0 for no effect and ±100 for the full control effect.
# Sequence of Cytochrome P450 3A4 (Homo sapiens) (P08684 whole entry, looked up): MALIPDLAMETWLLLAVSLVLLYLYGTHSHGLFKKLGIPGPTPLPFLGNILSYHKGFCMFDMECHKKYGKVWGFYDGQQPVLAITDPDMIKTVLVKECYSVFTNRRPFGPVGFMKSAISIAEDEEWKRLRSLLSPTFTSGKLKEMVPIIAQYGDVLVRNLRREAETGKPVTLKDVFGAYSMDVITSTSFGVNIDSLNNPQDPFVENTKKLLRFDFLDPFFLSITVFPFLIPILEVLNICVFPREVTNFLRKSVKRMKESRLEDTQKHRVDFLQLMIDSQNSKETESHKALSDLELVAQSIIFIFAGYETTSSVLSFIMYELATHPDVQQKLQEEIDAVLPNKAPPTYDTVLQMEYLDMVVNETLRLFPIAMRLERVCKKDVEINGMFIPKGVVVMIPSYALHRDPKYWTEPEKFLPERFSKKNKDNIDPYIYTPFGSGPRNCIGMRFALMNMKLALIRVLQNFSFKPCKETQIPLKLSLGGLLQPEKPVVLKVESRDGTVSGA
SMILES,"activity, negative = inhibition",AC50
Nc1cccc2cc(S(=O)(=O)Nc3ccc(C(=O)O)cc3)ccc12,-7.54% [at 11.4 µM],
O=C(Nc1ccccc1)N1CCC2(CC1)CCN(C(=O)c1cnccn1)CC2,11.4%,
CCCN1CCC(=NNC(=O)c2ccc(Br)o2)CC1,11.6% [at 2.29 µM],
COc1ccc(-n2c(CNc3ccc(C)cc3)nnc2SCC(=O)Nc2nc(-c3ccccc3)cs2)cc1,,3.16 µM (active)
Cc1ccc(CNC(=O)CCc2c(C)nc3ncnn3c2C)cc1,,2 µM (active)
COc1cc(OC)cc(C(=O)NC(=S)Nc2ccc(Cl)c(C(=O)O)c2)c1,-26.3%,
COc1ccc(-n2c(=O)c(-c3ccccc3)nc3cnc(N4CCNCC4)nc32)cc1,-7.64%,
COC(=O)[C@@H](NC(=O)Nc1ccc(C(C)=O)cc1)C(C)C,-1.62%,
C=CCSc1nnc(-c2cc3c(C(F)(F)F)nn(C)c3s2)n1C,,8.91 µM (active)
O=C(NCCc1ccc(Cl)cc1)c1ncn[nH]1,-0.238% [at 2.29 µM],
CN(C)c1ccc(-c2cncnc2NCc2cccnc2)cc1,,0.631 µM (active)
Cc1ccccc1-c1ccc2ncnc(NCc3cccs3)c2c1,,3.98 µM (active)
O=[N+]([O-])c1ccc(N/N=C\c2cccn2-c2ccccc2)nc1,0.811% [at 2.29 µM],
Cc1ccc(S(=O)(=O)/N=C(/Nc2c(C)n(C)n(-c3ccccc3)c2=O)c2ccc(Cl)cc2)cc1,,3.16 µM (active)
C[N+]1(CCC(=O)c2ccco2)CC2CCC(CC2)C1 (configuration not stated),1.47% [at 11.4 µM],
CCCCC(=O)Nc1ccc(C)c(O)c1,9.17% [at 2.29 µM],
COc1ccc(Oc2ncc3nc(-c4cccs4)c(=O)n(-c4ccccc4)c3n2)cc1,,2.51 µM (active)
O[C@@H](C1=C/C(=C\c2ccncc2)c2ccccc21)c1ccncc1,,0.794 µM (active)
COc1ccc(S(N)(=O)=O)cc1C(=O)NCCCN1CCN(c2ccc(C)cc2)CC1,1.35% [at 2.29 µM],

SMILES,"activity, negative = inhibition",AC50
CCn1c(-c2ccccc2Cl)nn(CC(=O)Nc2ccccc2OC)c1=S,,12.6 µM (active)
Cc1oc(-c2ccccc2Cl)nc1CSCC(=O)NC1CC1,,4.47 µM (active)
Cc1ccc(S(=O)(=O)Nc2ccccc2C(=O)c2ccc(C)c(C)c2)cc1,-2.65% [at 11.4 µM],
COCCn1c(=O)c(-c2cccs2)nc2cnc(Oc3ccccc3)nc21,,20 µM (active)
c1cnc(Nc2nc(-c3ccc4ccccc4c3)cs2)nc1,-2.2%,
CC(=O)N1c2ccc(S(=O)(=O)CCC(=O)O)cc2CC1C (configuration not stated),-7.01%,
CCn1c(CC(=O)Nc2ccc(C)cc2)nnc1SCC(=O)Nc1nc(C)cs1,,7.94 µM (active)
CCOc1cc(S(=O)(=O)N(Cc2ccccc2)Cc2ccccc2)c(OCC)cc1-n1cnnn1,,12.6 µM (active)
Cc1sc(NC(=O)c2ccccc2)c(C(=O)NCCN(C)C)c1C,-2.43%,
COc1cccc(C2C3(C#N)C(N)=NC(OC)(OC)C23C#N)c1 (configuration not stated),-16.8% [at 2.29 µM],
Cc1cc(C)c2[nH]c(=O)c(CN(Cc3ccco3)C(=O)c3cccs3)cc2c1,,2.82 µM (active)
CCOC(=O)c1[nH]c2cc3c(cc2c1NC(=O)CN1CCc2ccccc2C1)OCO3,,0.708 µM (active)
COc1ccccc1CNc1cc(-c2ccoc2)ncn1,,15.8 µM (active)
Cc1ccc(NC(=O)c2cc(NC(=O)CCCC(=O)O)ccc2Cl)cc1Cl,-16.3%,
CN(C)C(=O)c1ccc(-c2ccc3ncnc(NCc4cccs4)c3c2)cc1,,10 µM (active)
C[C@H](NC(=O)c1ccc(Cl)c(Cl)c1)c1ccc(-c2ccccc2)cc1,-6.52% [at 11.4 µM],
O=C(O)C1(C(=O)O)CCN(S(=O)(=O)c2ccccc2)CC1,-12.3% [at 11.4 µM],
NC(=O)c1ccc(C2SCC(=O)N2Cc2ccccc2)cc1 (configuration not stated),8.69%,
CC(=O)NCCNc1ncncc1-c1ccccc1C(F)(F)F,,1 µM (active)

SMILES,"activity, negative = inhibition",AC50
O=C(N/N=C\c1cn(-c2ccccc2)nc1-c1ccccc1)c1ccc(Br)o1,,3.98 µM (active)
Fc1ccc2c(c1)C1C=CCC1C(c1cc3c(cc1Br)OCO3)N2 (configuration not stated),-4.14% [at 2.29 µM],
CC(=O)N1CCC2(CC1)CCN(c1ccc(-c3ccccc3)cc1)CC2,-3.64%,
Cc1nn2c([nH]c(=O)c3ccccc32)c1C=O,3.01%,
CCN1C(=O)[C@H]2[C@H]3[C@H](O)[C@H](O)C/C(=N/NC(=O)OCc4ccccc4)[C@@H]3CC[C@@H]2C1=O,-8.99% [at 11.4 µM],
O=c1c(-c2ccccc2)nc2cnc(Oc3cccc(Cl)c3)nc2n1C1CC1,6.74%,
COCCNC(=O)c1cc(-c2cccc(OC)c2)on1,-4.56%,
Cc1cccc(-n2cnc(C(=O)NC3CCCCCC3)c2)n1,,14.1 µM (active)
COc1ccc2[nH]cc(CCNc3ccnc(-c4c(C)noc4C)n3)c2c1,,2.51 µM (active)
Nc1nc(N)c(CCCCc2ccccc2)c(N)n1,5.2% [at 11.4 µM],
CCc1c(C(C)O)oc2ccc3c(C)cc(=O)oc3c12 (configuration not stated),7.59% [at 2.29 µM],
OCCN(Cc1ccccc1)Cc1cccc(Cl)c1Cl,9.74% [at 11.4 µM],
Cc1sc(=NC(=O)c2ccco2)n(C)c1-c1ccc(F)cc1,25.2%,
O=C(NNS(=O)(=O)c1ccc(Cl)cc1)NC1CCCCC1,14.5%,
CC(=O)NNc1nc2ccccc2s1,-8.59%,
CCCC/C=C/C(NC(=O)c1ccc(-c2ccccc2)cc1)c1ccccc1 (configuration not stated),-9.93%,
O=C(Nc1ncc(Cc2ccccc2)s1)C1COc2ccccc2O1 (configuration not stated),,inactive
N=C1CCC[C@@H]1C(=S)SCCC(N)=O,-30.7% [at 11.4 µM],
O=C(Nc1ccnc(-c2cccnc2)n1)c1ccccc1Cl,3.82% [at 2.29 µM],
